Our source for the growth reduction values is the supplement of paper PMC12024424.

Structures can show the parent of a compound that is named as a salt.

This assay relates to Staphylococcus aureus Sa2 (MRSA, cystic fibrosis isolate). Kind of assay: growth reduction vs untreated control (OD550); higher = stronger antibacterial activity. To be noted: 0.1 mM; 24 h. As to the method:
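Single-dose screen of the MedChem Express Drug Repurposing Library (0.1 mM, 1% DMSO) against planktonic MRSA S. aureus Sa2 (CF isolate) in TSB in 96-well plates, 37 °C aerobic, 24 h. Assays were run in triplicate and repeated twice.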
`O=C(NCc1ccc(Oc2ccccc2)cc1)c1nc(-c2cc(Br)c(O)c(Br)c2)no1` showed a growth reduction of 95.3%.
To `O=C(O)CNC(=O)c1c(=O)cc(CCc2ccccc2)n2[nH]cnc12` [Enarodustat] belongs 93.3%; to `C[C@@H](OC[C@@]1(c2ccccc2)CC[C@]2(CCC(=O)N2)CN1)c1cc(C(F)(F)F)cc(C(F)(F)F)c1` [Rolapitant], 100%.
To `C[C@H]1O[C@@H](n2cc(F)c(=O)[nH]c2=O)[C@H](O)[C@@H]1O` [Doxifluridine] belongs 97.9%.
To `COc1cccc2c1C(=O)c1c(O)c3c(c(O)c1C2=O)C[C@@](O)(C(=O)CO)C[C@@H]3O[C@H]1C[C@H](N)[C@@H](O)[C@H](C)O1` [Epirubicin (hydrochloride)] belongs 95%; to `CCc1cc(-c2noc(-c3cc(OC)nc(C4CCCC4)c3)n2)cc(C)c1OC[C@@H](O)CO` [Cenerimod], 100%.
Regarding `N[C@@H]1CC[C@@H](c2ccc(Cl)c(Cl)c2)c2ccccc21` [Dasotraline (hydrochloride)], the growth reduction was 100%.
To `CC(/C=C/C=C(\C)C(=O)O)=C\C=C\C=C(C)\C=C\C=C(/C)C(=O)O` [Transcrocetin meglumine salt] belongs 100%; to `CC(C)(C)c1nc(-c2cccc(NS(=O)(=O)c3c(F)cccc3F)c2F)c(-c2ccnc(N)n2)s1` [Dabrafenib (Mesylate)], 98.3%; to `Cn1cc(-c2ccncc2)c(-c2ccc(OCc3ccc4ccccc4n3)cc2)n1` [Mardepodect (hydrochloride)], 100%.
To `COCC[n+]1c2c(n(Cc3cnccn3)c1C)C(=O)c1ccccc1C2=O` [Sepantronium (bromide)] belongs 100%; to `COc1ccc(NS(=O)(=O)c2c(F)c(F)c(F)c(F)c2F)cc1F` [Batabulin], 95.5%; to `O=[N+]([O-])c1ccc(O)c2ncccc12` [Nitroxoline], 98.4%.
To `Cc1cc(Nc2ncc(Cl)c(Nc3ccccc3S(=O)(=O)C(C)C)n2)c(OC(C)C)cc1C1CCNCC1` [Ceritinib dihydrochloride] belongs 100%; to `COc1cc2c(cc1Cc1cccc(Cl)c1F)c(=O)c(C(=O)O)cn2[C@H](CO)C(C)C` [Elvitegravir], 100%.
`CCCCCCNC(=O)n1cc(F)c(=O)[nH]c1=O` [Carmofur] showed a growth reduction of 100%.
The value for `NCCCC[C@H](NC(=O)[C@@H](NC(=O)[C@H](Cc1c[nH]c2ccccc12)NC(=O)[C@H](CCCCN)NC(=O)[C@H](CCCCN)NC(=O)[C@H](Cc1c[nH]c2ccccc12)NC(=O)[C@H](Cc1c[nH]c2ccccc12)NC(=O)[C@H](CCCCN)NC(=O)[C@@H](N)CCCCN)C(c1ccccc1)c1ccccc1)C(N)=O` was 100%; that for `O/N=c1\cc(-c2cc3sccc3cn2)oc2ccc(CCCN3CCOCC3)cc12` [Foliglurax (monohydrochloride)] was 100%.
In turn, `O=C(NC(=Nc1cc(C(F)(F)F)[nH]n1)Nc1cc(F)cc(Cl)c1)c1cccc(Cl)c1` [Parimifasor] yielded a growth reduction of 100%.
With `CC(C)(C)OC(=O)N[C@H]1CCCCC/C=C\[C@@H]2C[C@@]2(C(=O)NS(=O)(=O)C2CC2)NC(=O)[C@@H]2C[C@@H](OC(=O)N3Cc4cccc(F)c4C3)CN2C1=O` [Danoprevir], the growth reduction was 99.9%.
Regarding `CC(=O)Oc1cc(C)c(OC(C)=O)c2ccccc12` [Vitamin K4], the growth reduction was determined as 95.5%.
For the compound `CNC(=O)c1cc(Oc2ccc(NC(=O)Nc3ccc(Cl)c(C(F)(F)F)c3)c(F)c2)ccn1` [Regorafenib (Hydrochloride)], the growth reduction was 100%.
Consider `Cc1cc(O[C@@H](CCC(F)(F)F)c2ccc(C(=O)NCCC(=O)O)cc2)cc(C)c1-c1ccc(C(C)(C)C)cc1` [Adomeglivant], for which the growth reduction was 100%.
`Cc1cc(-c2nc(CN3CCNCC3)no2)cc2c1C(=O)N(Cc1ccc(OC(F)(F)F)cc1)C2`: the growth reduction is 100%.
The compound `Cc1ccc(Sc2ccccc2N2CCNCC2)c(C)c1` [Vortioxetine] showed a growth reduction of 100%.
`COc1cc2ncnc(Nc3ccc(F)c(Cl)c3)c2cc1NC(=O)/C=C/CN1CCCCC1` [Dacomitinib] came in with a growth reduction of 100%.
As to `C#C[C@]1(OC(C)=O)CC[C@H]2[C@@H]3CCC4=C[C@@H](OC(C)=O)CC[C@@H]4[C@H]3CC[C@@]21C` [Ethynodiol diacetate], the growth reduction came out at 92.7%.
For the compound `O=C1Nc2ccc(Cl)cc2[C@@](C#CC2CC2)(C(F)(F)F)O1` [Efavirenz], the growth reduction was found to be 96.6%.
Compound `CC(C)OC(=O)CCC/C=C\C[C@@H]1[C@@H](/C=C/[C@@H](O)COc2cccc(C(F)(F)F)c2)[C@H](O)C[C@@H]1O` [Travoprost] yielded a growth reduction of 100%.
In turn, `Cn1c(O)c(C2=c3ccccc3=NC2=O)c2ccccc21` [Meisoindigo] showed a growth reduction of 100%.
For the compound `Cc1cc(C2CCCCC2)n(O)c(=O)c1` [Ciclopirox], the growth reduction was 99.3%.
To `CN(C)C(=O)/C=C/CNCCOc1ccc(/C(=C(/CC(F)(F)F)c2ccccc2)c2ccc3[nH]nc(F)c3c2)cn1` belongs 100%; to `CCCCCNC(=N)N/N=C/c1c[nH]c2ccc(OC)cc12` [Tegaserod (maleate)], 100%; to `Clc1ccc(COC(Cn2ccnc2)c2ccc(Cl)cc2Cl)cc1` (stereo not given) [Econazole (nitrate)], 100%.
To `CC/C(=C(\c1ccccc1)c1ccc(OCCN(C)C)cc1)c1ccccc1` [Tamoxifen (Citrate)] belongs 100%; to `CC(C)(C)CC(C)(C)c1ccc(OCCOCC[N+](C)(C)Cc2ccccc2)cc1` [Benzethonium chloride], 100%.
For `N#CC(c1ccc(Cl)cc1)c1c(Cl)cc(-n2ncc(=O)[nH]c2=O)cc1Cl` (stereo not given) [Diclazuril], the growth reduction was 100%.
In the case of `CC(C)(C)[C@@H]1NC(=O)O[C@@H]2CCC[C@H]2OC/C=C/C(F)(F)c2nc3ccccc3nc2O[C@@H]2C[C@@H](C(=O)N[C@]3(C(=O)NS(=O)(=O)C4(C)CC4)C[C@H]3C(F)F)N(C2)C1=O` [Glecaprevir], the growth reduction worked out at 100%.
The value for `O=c1[nH]c(=O)n([C@H]2C[C@H](O)[C@@H](CO)O2)cc1/C=C/Br` [Brivudine] was 100%; that for `CC1CS(=O)(=O)CCN1/N=C/c1ccc([N+](=O)[O-])o1` (stereo not given) [Nifurtimox] was 100%.
